# Results: PubChem BioAssay (NCATS)
# Results filed as inconclusive are left out. Where a call stands in place of a potency, no number is given. The source made the active and inactive calls.
# Target: T1, Tyrosine-protein phosphatase non-receptor type substrate 1 (Homo sapiens) + Leukocyte surface antigen CD47 (Homo sapiens) (UniProt P78324+Q08722)
# Test: CD47-SIRPalpha protein protein interaction - LANCE assay qHTS validation (AID 1347057; active = well fitted curve in the direction sought with a large enough effect in the signal ratio, with a control signal flat, not every such curve was filed as active; the % refers to the signal ratio)
# Conditions: Recombinant CD47-His / biotin-SIRPalpha, TR-FRET ratio; series mostly up to 38.3 µM
# Method in brief: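 Inhibition of soluble CD47/SIRPalpha ectodomain association by titrated compounds, measured as 665/615 nm time-resolved FRET ratio after sequential 30 min room-temperature incubations.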
# T1 sequence (P78324 whole entry, looked up): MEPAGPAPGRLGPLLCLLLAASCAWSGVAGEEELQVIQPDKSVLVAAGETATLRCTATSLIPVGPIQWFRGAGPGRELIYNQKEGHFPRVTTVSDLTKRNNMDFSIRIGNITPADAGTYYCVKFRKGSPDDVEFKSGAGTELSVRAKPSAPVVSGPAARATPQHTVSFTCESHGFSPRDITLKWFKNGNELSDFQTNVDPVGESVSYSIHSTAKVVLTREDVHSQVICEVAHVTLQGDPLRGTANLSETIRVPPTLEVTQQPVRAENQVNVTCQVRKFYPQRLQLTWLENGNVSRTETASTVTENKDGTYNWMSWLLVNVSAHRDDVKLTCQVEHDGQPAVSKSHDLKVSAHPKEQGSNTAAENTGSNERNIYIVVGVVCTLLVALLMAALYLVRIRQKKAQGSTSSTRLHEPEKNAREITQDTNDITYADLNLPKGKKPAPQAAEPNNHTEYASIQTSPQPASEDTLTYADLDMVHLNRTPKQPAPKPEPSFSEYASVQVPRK
# T1 sequence (Q08722 whole entry, looked up): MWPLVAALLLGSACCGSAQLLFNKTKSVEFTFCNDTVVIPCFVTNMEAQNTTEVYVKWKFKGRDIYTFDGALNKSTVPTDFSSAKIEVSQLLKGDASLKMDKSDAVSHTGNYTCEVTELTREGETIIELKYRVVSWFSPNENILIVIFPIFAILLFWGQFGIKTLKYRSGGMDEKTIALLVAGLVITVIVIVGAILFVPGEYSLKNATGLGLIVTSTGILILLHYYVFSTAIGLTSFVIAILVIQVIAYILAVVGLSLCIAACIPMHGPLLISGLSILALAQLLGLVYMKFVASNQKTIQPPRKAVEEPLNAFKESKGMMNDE
row,SMILES,Potency
1,N[C@H](CCCP(=O)(O)O)C(=O)O,inactive
2,O=C(c1cc(O)c(O)c([N+](=O)[O-])c1)c1ccccc1F,inactive
3,COCCOc1cc2nc[nH]c(=O)c2cc1OCCOC,inactive
4,O=C(/C=C/c1ccc(O)cc1)c1ccc(O)cc1O,inactive
5,NC[C@@H]1O[C@H](C23CC4CC(CC(C4)C2)C3)Cc2c1ccc(O)c2O,inactive
6,Nc1nc2ccc(Cl)cc2n2c(-c3ccccc3)nnc12,inactive
7,NC[C@H]1O[C@@H](n2cnc3c(N)ncnc32)[C@H](O)[C@@H]1O,inactive
8,Nc1nc2c(ncn2[C@@H]2O[C@H](CO)[C@@H](O)[C@@H]2O)c(=O)[nH]1,inactive
9,O=C1NC(O)=NC1(c1ccccc1)c1ccccc1,inactive
10,NS(=O)(=O)c1ccc(-n2nc(C(F)(F)F)cc2-c2ccc(Cl)cc2)cc1,inactive
11,N#C/C(=C\c1ccc(-c2cc(Cl)ccc2Cl)o1)C(=O)Nc1cccc2ncccc12,inactive
12,Clc1ccc(N2CCN(Cc3cc4ccccn4n3)CC2)cc1,inactive

# Target: T1, Tyrosine-protein phosphatase non-receptor type substrate 1 (Homo sapiens) + Leukocyte surface antigen CD47 (Homo sapiens)
# Test: CD47-SIRPalpha protein protein interaction - HTRF assay qHTS validation (AID 1347058; active = well fitted curve in the direction sought with a large enough effect in the signal ratio, not every such curve was filed as active; the % refers to the signal ratio)
# Conditions: TR-FRET HTRF CD47-His / biotin-SIRPalpha binding, ratio 665/615; series mostly up to 38.3 µM
# Method in brief: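 Soluble extracellular domains (6His-CD47, Avi-tag-biotinylated SIRPalpha) in PBS pH 7.4 with 0.05% IGEPAL CA-630. Compounds were preincubated 30 min at RT with CD47 and anti-His-Eu, then SIRPalpha and SAV-XL665 were added. TR-FRET 665/615 ratio.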
row,SMILES,outcome
1,CC[C@@H](C)[C@H]1O[C@]2(CC[C@H]1C)C[C@@H]1C[C@@H](CC=C(C)[C@@H](O[C@H]3C[C@H](OC)[C@@H](O[C@H]4C[C@H](OC)[C@@H](O)[C@H](C)O4)[C@H](C)O3)[C@@H](C)C=CC=C3CO[C@@H]4[C@H](O)C(C)=C[C@@H](C(=O)O1)[C@]34O)O2,inactive
2,Fc1cccc(/C=N/N=C/c2cccc(F)c2)c1,inactive
3,CCCCCCCCCCCCCCCCCC(=O)OC(CC(=O)O)C[N+](C)(C)C (stereo not given),inactive
4,CN[C@H](CC(C)C)C(=O)N[C@H]1C(=O)N[C@@H](CC(N)=O)C(=O)N[C@H]2C(=O)N[C@H]3C(=O)N[C@H](C(=O)N[C@H](C(=O)O)c4cc(O)cc(O)c4-c4cc3ccc4O)[C@H](O)c3ccc(c(Cl)c3)Oc3cc2cc(c3O[C@@H]2O[C@H](CO)[C@@H](O)[C@H](O)[C@H]2O[C@H]2C[C@](C)(N)[C@H](O)[C@H](C)O2)Oc2ccc(cc2Cl)[C@H]1O,inactive
5,CSc1ccccc1N1CCN(CCCCCC(=O)NC2CCCc3ccccc32)CC1 (stereo not given),inactive
6,O=c1[nH]c2cc(C(F)(F)F)ccc2n1-c1cc(C(F)(F)F)ccc1O,inactive
7,COc1ccccc1CNCCCCCCNCCCCCCCCNCCCCCCNCc1ccccc1OC,inactive
8,COCCOc1cc2nc[nH]c(=O)c2cc1OCCOC,inactive
9,NC[C@@H]1O[C@H](C23CC4CC(CC(C4)C2)C3)Cc2c1ccc(O)c2O,inactive
10,Nc1nc2ccc(Cl)cc2n2c(-c3ccccc3)nnc12,inactive
11,NC[C@H]1O[C@@H](n2cnc3c(N)ncnc32)[C@H](O)[C@@H]1O,inactive
12,Nc1nc2c(ncn2[C@@H]2O[C@H](CO)[C@@H](O)[C@@H]2O)c(=O)[nH]1,inactive
13,Clc1ccc(N2CCN(Cc3cc4ccccn4n3)CC2)cc1,inactive
